Reference: PubChem BioAssay AID1159580 (chemical genetic matrix, 2015)
Values joined by “and” are separate entries in the source; they are usually repeats but may differ in a detail not shown here. Equal entries are not always repeated. Hit rate of the full screen: of about 5,500 compounds, about 2,000 (36%) were called active. Roughly 18% stayed inconclusive and do not appear here. No stated cut-off is given here; in the data, active means normalized growth mostly below about 0.91 (no sharp cut-off); inconclusive means no clear call, values can overlap the other calls; inactive means mostly above about 0.92. This is one part of the list.

Experiment: chemical genetic growth profiling, strain panel (AID 1159580);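 further: tested at 20 µM; growth read once vehicle control cultures reached saturation at 30 °C; 1 = growth at the plate median or of vehicle wells; lower values mean less growth of the strain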
Settings: S. cerevisiae deletion strains, growth OD

Measured: normalized growth

C[C@H](N)[C@H](O)c1cccc(O)c1
inactive: locus YAL021C, strain ccr4, active compounds read low 1 | locus YAL026C, strain drs2, active compounds read low 1.01 | locus YAL030W, strain snc1, active compounds read low 1 | locus YBL061C, strain skt5, active compounds read low 1.01 | locus YBR009C, strain hhf1, active compounds read low 1.02 | locus YBR021W, strain FUR4, active compounds read low 1.04 | locus YBR023C, strain chs3, active compounds read low 1.02 | locus YBR171W, strain sec66, active compounds read low 1.02 | locus YBR229C, strain ROT2, active compounds read low 0.992 | locus YBR231C, strain swc5, active compounds read low 1 | locus YBR279W, strain paf1, active compounds read low 1.01 | locus YCL011C, strain gbp2, active compounds read low 1 | locus YCL016C, strain dcc1, active compounds read low 1.02 | locus YCL029C, strain bik1, active compounds read low 0.985 | locus YCL061C, strain MRC1, active compounds read low 1.01 | locus YCL069W, strain vba3, active compounds read low 0.994 | locus YCR088W, strain abp1, active compounds read low 1 | locus YDL005C, strain med2, active compounds read low 1.01 | locus YDL035C, strain GPR1, active compounds read low 0.983 | locus YDL040C, strain nat1, active compounds read low 1 | locus YDL074C, strain BRE1, active compounds read low 1.04 | locus YDL101C, strain DUN1, active compounds read low 0.997 | locus YDL185W, strain tfp1, active compounds read low 0.957 | locus YDL192W, strain arf1, active compounds read low 0.99 | locus YDR001C, strain nth1, active compounds read low 0.999 | locus YDR069C, strain doa4, active compounds read low 1.01 | locus YDR101C, strain arx1, active compounds read low 1 | locus YDR137W, strain rgp1, active compounds read low 1.03 | locus YDR150W, strain NUM1, active compounds read low 0.981 | locus YDR159W, strain sac3, active compounds read low 1.03 | locus YDR162C, strain NBP2, active compounds read low 0.986 | locus YDR195W, strain ref2 1 | locus YDR297W, strain sur2, active compounds read low 1 | locus YDR318W, strain mcm21, active compounds read low 0.997 | locus YDR334W, strain swr1, active compounds read low 0.999 | locus YDR335W, strain msn5, active compounds read low 0.994 | locus YDR388W, active compounds read low 0.987 | locus YDR392W, strain spt3, active compounds read low 1.02 | locus YDR502C, strain sam2, active compounds read low 1 | locus YEL003W, strain gim4, active compounds read low 1.01 | locus YEL037C, strain rad23, active compounds read low 1 | locus YEL061C, strain CIN8 (second series), active compounds read low 0.992 | locus YEL061C, strain CIN8, active compounds read low 0.988 | locus YER015W, strain faa2, active compounds read low 1.01 | locus YER016W, strain bim1, active compounds read low 1.01 | locus YER110C, active compounds read low 0.973 | locus YER111C, strain swi4, active compounds read low 1 | locus YER155C, strain BEM2 (second series), active compounds read low 0.995 | locus YER155C, strain BEM2, active compounds read low 1.01 | locus YER167W, strain BCK2, active compounds read low 0.989 | locus YFR010W, strain ubp6, active compounds read low 1.01 | locus YGL078C, strain dbp3, active compounds read low 0.995 | locus YGL086W, strain mad1, active compounds read low 1.01 | locus YGL167C, strain pmr1, active compounds read low 1.02 | locus YGL173C, strain kem1, active compounds read low 1.01 | locus YGL227W, strain vid30, active compounds read low 1 | locus YGL240W, strain doc1, active compounds read low 1.01 | locus YGL248W, strain PDE1, active compounds read low 1.02 | locus YGL253W, strain hxk2, active compounds read low 1.01 | locus YGR078C, strain PAC10, active compounds read low 1.01 | locus YGR135W, strain pre9, active compounds read low 0.942 | locus YGR252W, strain gcn5, active compounds read low 1.04 | locus YHR013C, strain ard1, active compounds read low 1.02 | locus YHR027C, strain rpn1, active compounds read low 1.02 | locus YHR030C, strain SLT2, active compounds read low 0.979 and 1.02 | locus YHR079C, strain IRE1 (second series), active compounds read low 0.999 | locus YHR079C, strain IRE1, active compounds read low 1.02 | locus YHR094C, strain hxt1, active compounds read low 0.979 | locus YHR129C, strain ARP1, active compounds read low 0.997 | locus YHR142W, strain chs7, active compounds read low 1 | locus YHR200W, strain rpn10, active compounds read low 0.987 | locus YIL066C, strain RNR3, active compounds read low 1 | locus YIL073C, strain SPO22, active compounds read low 0.828 | locus YIL125W, strain kgd1, active compounds read low 0.988 | locus YIR030C, strain dcg1, active compounds read low 0.982 | locus YJL092W, strain hpr5, active compounds read low 1.01 | locus YJL095W, strain BCK1 (second series), active compounds read low 1.01 | locus YJL095W, strain BCK1, active compounds read low 1.01 and 1.04 | locus YJL115W, strain asf1, active compounds read low 1.01 | locus YJL129C, strain trk1, active compounds read low 0.995 | locus YJL134W, strain LCB3, active compounds read low 0.985 | locus YJL154C, strain vps35, active compounds read low 0.997 | locus YJL164C, strain tpk1, active compounds read low 1.01 | locus YJL166W, strain qcr8, active compounds read low 1 | locus YJL168C, strain set2, active compounds read low 0.999 | locus YJL187C, strain SWE1 (second series), active compounds read low 0.996 | locus YJL187C, strain SWE1, active compounds read low 1.01 | locus YJR043C, strain POL32, active compounds read low 1.04 | locus YJR066W, strain TOR1, active compounds read low 0.991 | locus YKL009W, strain mrt4, active compounds read low 0.987 | locus YKL068W, active compounds read low 0.977 | locus YKL085W, strain MDH1 (second series), active compounds read low 0.984 | locus YKL085W, strain MDH1, active compounds read low 0.984 | locus YKL160W, strain elf1, active compounds read low 1 | locus YKR001C, strain vps1, active compounds read low 0.998 | locus YKR026C, strain gcn3, active compounds read low 1.01 | locus YKR091W, strain srl3, active compounds read low 0.998 | locus YLL001W, strain dnm1, active compounds read low 1.01 | locus YLL026W, active compounds read low 1 | locus YLL041C, strain sdh2, active compounds read low 1.01 | locus YLR027C, strain aat2, active compounds read low 1.01 | locus YLR039C, strain RIC1, active compounds read low 0.968 | locus YLR058C, strain SHM2, active compounds read low 0.983 | locus YLR102C, strain apc9, active compounds read low 0.993 | locus YLR113W, strain HOG1, active compounds read low 1.07 | locus YLR221C, strain rsa3, active compounds read low 1.01 | locus YLR258W, strain gsy2, active compounds read low 1 | locus YLR262C, strain YPT6 (second series), active compounds read low 1.03 | locus YLR262C, strain YPT6, active compounds read low 0.963 | locus YLR268W, strain sec22, active compounds read low 1.01 | locus YLR320W, strain mms22, active compounds read low 1.02 | locus YLR330W, strain CHS5, active compounds read low 0.985 | locus YLR342W, strain FKS1 (second series), active compounds read low 0.98 | locus YLR342W, strain FKS1, active compounds read low 1.01 | locus YLR357W, strain rsc2, active compounds read low 0.993 | locus YLR370C, strain arc18, active compounds read low 1.01 | locus YLR371W, strain rom2, active compounds read low 1 | locus YLR384C, strain iki3, active compounds read low 1.01 | locus YLR418C, strain cdc73, active compounds read low 0.983 | locus YML016C, strain PPZ1, active compounds read low 0.995 | locus YML032C, strain rad52, active compounds read low 1.01 | locus YML120C, strain ndi1, active compounds read low 1.01 | locus YML124C, strain tub3, active compounds read low 0.991 | locus YMR058W, strain fet3, active compounds read low 1 | locus YMR078C, strain ctf18, active compounds read low 0.985 | locus YMR125W, strain sto1, active compounds read low 1 | locus YMR129W, active compounds read low 1 | locus YMR205C, strain PFK2, active compounds read low 1.03 | locus YMR223W, strain ubp8, active compounds read low 0.971 | locus YMR231W, strain pep5, active compounds read low 1.02 | locus YMR263W, strain SAP30, active compounds read low 0.995 | locus YMR307W, strain GAS1, active compounds read low 1 | locus YNL067W, strain RPL9B, active compounds read low 1.02 | locus YNL071W, strain lat1, active compounds read low 0.997 | locus YNL153C, strain GIM3, active compounds read low 1.04 | locus YNL183C, strain NPR1, active compounds read low 0.989 | locus YNL209W, strain ssb2, active compounds read low 1.01 | locus YNL233W, strain BNI4, active compounds read low 1.05 | locus YNL248C, strain rpa49, active compounds read low 1.01 | locus YNL250W, strain rad50, active compounds read low 0.993 | locus YNL271C, strain bni1, active compounds read low 0.997 | locus YNL298W, strain CLA4, active compounds read low 0.993 | locus YNL307C, strain MCK1, active compounds read low 1 | locus YNL322C, strain KRE1 (second series), active compounds read low 1.01 | locus YNR049C, strain mso1, active compounds read low 1.01 | locus YNR052C, strain pop2, active compounds read low 0.993 | locus YOL012C, strain htz1 1.01 | locus YOL147C, strain pex11, active compounds read low 0.978 | locus YOR001W, strain rrp6, active compounds read low 1.01 | locus YOR061W, strain CKA2, active compounds read low 0.996 | locus YOR069W, strain VPS5, active compounds read low 0.985 | locus YOR070C, strain gyp1, active compounds read low 1.01 | locus YOR080W, strain dia2, active compounds read low 1.02 | locus YOR083W, strain WHI5, active compounds read low 1.01 | locus YOR106W, strain vam3, active compounds read low 1.02 | locus YOR136W, strain idh2, active compounds read low 1.01 | locus YOR144C, strain elg1, active compounds read low 0.996 | locus YOR184W, strain ser1, active compounds read low 0.989 | locus YOR231W, strain MKK1, active compounds read low 1.06 | locus YOR265W, strain rbl2, active compounds read low 1.01 | locus YOR270C, strain vph1, active compounds read low 1.01 | locus YOR290C, strain snf2, active compounds read low 1.03 | locus YOR316C, strain cot1, active compounds read low 0.99 | locus YPL051W, strain arl3, active compounds read low 1.01 | locus YPL055C, strain LGE1, active compounds read low 1.06 | locus YPL078C, strain atp4, active compounds read low 1.01 | locus YPL106C, strain sse1, active compounds read low 1.03 | locus YPL240C, strain hsp82, active compounds read low 1.01 | locus YPL256C, strain CLN2, active compounds read low 1.04 | locus YPR119W, strain clb2, active compounds read low 0.995 | locus YPR141C, strain kar3, active compounds read low 0.978 | locus YPR163C, strain tif3, active compounds read low 0.987 | locus YPR167C, strain met16, active compounds read low 1 | strain wtn01, active compounds read low 0.998
